Screens as filed in PubChem.
PAFAH1B3 inh: inhibitors of human PAFAH1B3; Q15102; AID 492972; inhibition, % at 3.39 µM; recombinant PAFAH1B3, FP-rhodamine probe, fluorescence polarization; hit rate 0.28% among 340,000;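 active = inhibition above the screen-wide average of all tested compounds plus 3 SD, cut at about 25% in these data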;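 note: 0% = enzyme with DMSO only and 100% = wells lacking PAFAH1B3 protein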
pPAFAH inh: pPAFAH (human) enzyme inhibition; inhibition, % at 3.39 µM; AID 463082; recombinant pPAFAH, FP-rhodamine probe fluorescence polarization; hit rate 1.5% among 330,000;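 active = inhibition above the mean inhibition across the screen plus 3 SD, cut at about 25% in these data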;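 note: inhibitors block binding of the rhodamine activity-based probe so polarization drops; 0% = enzyme with DMSO and 100% = wells lacking pPAFAH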
PAFAH1B2 FP inh: PAFAH1B2 (human) inhibition. recombinant PAFAH1B2, FP-rhodamine activity probe, fluorescence polarization. AID 492953. inhibition, % at 3.39 µM. hit rate 1.2% among 340,000;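 active = inhibition above the mean of all tested compounds plus 3 SD, cut at about 24% in these data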;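 note: 0% = enzyme with DMSO and 100% = wells lacking PAFAH1B2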
Target sequence (P68402 whole entry, looked up): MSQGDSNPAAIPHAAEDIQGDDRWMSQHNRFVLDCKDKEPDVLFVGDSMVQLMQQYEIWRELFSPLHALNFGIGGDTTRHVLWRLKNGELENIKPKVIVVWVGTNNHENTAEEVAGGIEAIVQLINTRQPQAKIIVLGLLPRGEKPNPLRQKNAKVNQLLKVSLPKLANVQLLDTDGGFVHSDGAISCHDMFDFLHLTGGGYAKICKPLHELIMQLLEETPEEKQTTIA
ZTA counter: blocks Epstein-Barr virus ZTA, an EBNA-1 counter-screen | P03206 | ZTA-DNA binding, fluorescence polarization | inhibition, % at 11 µM | hit rate 0.15% among 320,000 | AID 2234; in the data active = inhibition above about 33%
Target sequence (P03206 whole entry, looked up): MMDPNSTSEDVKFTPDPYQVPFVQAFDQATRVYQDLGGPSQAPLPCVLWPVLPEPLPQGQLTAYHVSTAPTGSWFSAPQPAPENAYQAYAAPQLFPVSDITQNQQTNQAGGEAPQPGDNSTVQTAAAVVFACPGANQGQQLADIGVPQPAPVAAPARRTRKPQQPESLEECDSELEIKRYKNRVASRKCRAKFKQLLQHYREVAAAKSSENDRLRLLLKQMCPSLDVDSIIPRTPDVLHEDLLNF
EBNA-1 inh: blocks EBNA-1 binding to DNA | AID 1950 | inhibition, % at 14.8 µM | EBNA-1 DNA binding, fluorescence polarization | hit rate 0.34% among 300,000; in the data active = inhibition above about 28%
PAFAH2 FP inh: inhibitors of human PAFAH2 | Q99487 | recombinant PAFAH2, FP-rhodamine activity probe, fluorescence polarization | inhibition, % at 3.39 µM | hit rate 0.99% among 340,000;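 active = inhibition above the mean over all tested compounds plus 3 SD, cut at about 30% in these data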;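 note: inhibitors block probe labeling of enzyme so polarization drops; 0% = enzyme with DMSO and 100% = wells lacking PAFAH2 protein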
Numbers without * were called inactive. In the library only some 2.9% were active in any assay of this set; here they are far more common.

Screening COc1ccc(OC)c(S(=O)(=O)Oc2ccc(N)c3ccccc23)c1 returned PAFAH1B3 inh 17.0, pPAFAH inh 16.2, PAFAH1B2 FP inh 0.8, ZTA counter 10.5, EBNA-1 inh -1.9 and PAFAH2 FP inh 15.8.
Screening CC1=C(C#N)c2nc(N)c(C#N)c(C)c2/C1=C\c1ccc(OCC(=O)O)c(Cl)c1 returned PAFAH1B3 inh 8.2, pPAFAH inh 32.4*, PAFAH1B2 FP inh 1.9, ZTA counter 12.2, EBNA-1 inh -3.1 and PAFAH2 FP inh 18.0.
Screening COc1ccc(C(=O)O/N=C(\N)c2ccc(OC)c(OC)c2)cc1 returned PAFAH1B3 inh 7.4, pPAFAH inh -1.2, PAFAH1B2 FP inh 2.4, ZTA counter 12.2, EBNA-1 inh -10.2 and PAFAH2 FP inh 0.2.
O=C(OCc1c(Cl)cccc1Cl)c1cccnc1 was read as PAFAH1B3 inh 1.9, pPAFAH inh 33.1*, PAFAH1B2 FP inh 0.7, ZTA counter -11.1, EBNA-1 inh -2.1 and PAFAH2 FP inh 6.7.
`CC(C)N(C(=O)CSc1nnc(-c2ccc3c(c2)OCO3)n1C)C(C)C` gave PAFAH1B3 inh 1.1, pPAFAH inh 5.9, PAFAH1B2 FP inh 11.9, ZTA counter 6.8, EBNA-1 inh -4.0 and PAFAH2 FP inh 0.0.
For O=S(=O)(c1ccc(F)cc1)N1CCN(c2ccccn2)CC1 the results were PAFAH1B3 inh 6.3, pPAFAH inh 0.5, PAFAH1B2 FP inh -0.1, ZTA counter 8.0, EBNA-1 inh -8.7 and PAFAH2 FP inh -1.0.
O=C(O)C/C(=C\c1cc2c(cc1Br)OCO2)c1nc2ccccc2s1 was read as PAFAH1B3 inh -2.3, pPAFAH inh 2.8, PAFAH1B2 FP inh 73.2*, ZTA counter -5.1, EBNA-1 inh 8.9 and PAFAH2 FP inh 8.5.
N#CC1=C(S)N(c2ccccc2)C(c2ccc(-c3cc(Cl)ccc3Cl)o2)NC1=O (configuration not stated) was read as PAFAH1B3 inh 5.0, pPAFAH inh 35.5*, PAFAH1B2 FP inh 7.5, ZTA counter 3.6, EBNA-1 inh 15.0 and PAFAH2 FP inh -2.1.
Screening O=C(Cn1cc[n+](CC(=O)c2ccc(Cl)cc2Cl)c1)c1ccc(Cl)cc1Cl returned pPAFAH inh 32.8*, ZTA counter 9.8 and EBNA-1 inh 4.8.
Screening COCCCn1c(C23CC4CC(CC(C4)C2)C3)n[nH]c1=S returned PAFAH1B3 inh 6.2, pPAFAH inh -7.6, PAFAH1B2 FP inh 7.0, ZTA counter -4.0, EBNA-1 inh -13.8 and PAFAH2 FP inh -3.2.
For CC(C)C(=O)Nc1ccccc1Cc1ccccc1 the results were PAFAH1B3 inh 4.8, pPAFAH inh -2.1, PAFAH1B2 FP inh 1.4, ZTA counter -9.3, EBNA-1 inh 1.1 and PAFAH2 FP inh 3.4.
COc1ccccc1NS(=O)(=O)c1ccc(C(N)=O)cc1 was read as PAFAH1B3 inh 1.4, pPAFAH inh -2.5, PAFAH1B2 FP inh 2.7, ZTA counter 20.0, EBNA-1 inh -19.1 and PAFAH2 FP inh -3.6.
CCc1cc2c(CN(C)Cc3ccccc3F)cc(=O)oc2cc1O was read as PAFAH1B3 inh 4.0, pPAFAH inh -0.2, PAFAH1B2 FP inh 28.2*, ZTA counter -10.2, EBNA-1 inh -9.6 and PAFAH2 FP inh -5.3.
Cc1ccc(S(=O)(=O)N2Cc3ccccc3CC2C(=O)Nc2ccc3c(c2)OCO3)cc1 (configuration not stated) was read as PAFAH1B3 inh -2.7, pPAFAH inh 28.2*, PAFAH1B2 FP inh -1.4, ZTA counter 4.3, EBNA-1 inh 2.1 and PAFAH2 FP inh 0.5.
For CCNc1nc(NC(C)(C)C)nc(SC(C(C)=O)C(C)=O)n1 the results were PAFAH1B3 inh 1.0, pPAFAH inh -0.6, PAFAH1B2 FP inh 24.9*, ZTA counter 14.2, EBNA-1 inh -11.6 and PAFAH2 FP inh -12.2.
Screening Cc1ccc(CN2CCSc3ccc(C(=O)NCC4CCCO4)cc32)cc1 (configuration not stated) returned PAFAH1B3 inh 3.5, pPAFAH inh 33.4*, PAFAH1B2 FP inh 5.8, ZTA counter -16.9, EBNA-1 inh -4.3 and PAFAH2 FP inh 2.0.
`Cc1ccc(-c2c(C(=O)NCc3ccccc3)oc(=O)c3ccccc23)cc1` gave PAFAH1B3 inh 1.2, pPAFAH inh 32.0*, PAFAH1B2 FP inh 10.1, ZTA counter -1.7, EBNA-1 inh -4.0 and PAFAH2 FP inh 24.2.
For COc1ccc(OC)c(S(=O)(=O)N2CCC(C(=O)NCc3ccccn3)CC2)c1 the results were PAFAH1B3 inh 7.5, pPAFAH inh -1.6, PAFAH1B2 FP inh 6.2, ZTA counter -15.7, EBNA-1 inh -4.0 and PAFAH2 FP inh 13.2.
CCOc1cc(/C=N/N=C2/NC(=O)C(CC(=O)O)S2)ccc1OCc1ccc(Cl)cc1 (configuration not stated) was read as PAFAH1B3 inh 0.2, pPAFAH inh 24.6*, PAFAH1B2 FP inh 1.0, ZTA counter -8.1, EBNA-1 inh 10.1 and PAFAH2 FP inh 0.1.
Screening COc1ccc(C(=O)NNC(=O)C2CCN(S(=O)(=O)c3ccc(C)cc3)CC2)cc1 returned PAFAH1B3 inh 1.3, pPAFAH inh 1.0, PAFAH1B2 FP inh 12.0, ZTA counter 1.2, EBNA-1 inh -15.5 and PAFAH2 FP inh -3.5.
For O=C(O)/C=C/c1ccc(S(=O)(=O)NCc2cccnc2)cc1 the results were PAFAH1B3 inh -1.7, pPAFAH inh 1.9, PAFAH1B2 FP inh 0.1, ZTA counter 8.2, EBNA-1 inh -4.3 and PAFAH2 FP inh -0.9.
Screening OCc1cn(-c2ccccc2)nc1-c1ccco1 returned PAFAH1B3 inh 2.1, pPAFAH inh 8.0, PAFAH1B2 FP inh 4.0, ZTA counter -13.1, EBNA-1 inh 2.5 and PAFAH2 FP inh -1.9.
Screening COC(=O)CSc1ccc(S(=O)(=O)N2CCC(C)CC2)cc1[N+](=O)[O-] returned PAFAH1B3 inh -4.7, pPAFAH inh 1.7, PAFAH1B2 FP inh 27.5*, ZTA counter -18.4, EBNA-1 inh 12.6 and PAFAH2 FP inh -3.9.
CCN1CCN=C1Nc1ccccc1 was read as PAFAH1B3 inh 12.1, pPAFAH inh 4.1, PAFAH1B2 FP inh -0.7, ZTA counter 0.2, EBNA-1 inh 0.1 and PAFAH2 FP inh 2.6.
COc1ccc(CN(C(=O)c2oc3cc(C)ccc3c2C)C2CCS(=O)(=O)C2)cc1OC (configuration not stated) was read as PAFAH1B3 inh 5.9, pPAFAH inh 0.4, PAFAH1B2 FP inh 1.9, ZTA counter 20.5, EBNA-1 inh 11.1 and PAFAH2 FP inh 1.4.
`C=CCCC(=O)Nc1nc(C)c(-c2csc(Nc3cc(OC)ccc3OC)n2)s1` gave PAFAH1B3 inh 12.2, pPAFAH inh 33.6*, PAFAH1B2 FP inh 2.9, ZTA counter -6.8, EBNA-1 inh 5.3 and PAFAH2 FP inh -11.3.
For O=C(Cc1ccc(Cl)cc1)Nc1ccc(S(=O)(=O)Nc2cnc3ccccc3n2)cc1 the results were PAFAH1B3 inh 5.8, pPAFAH inh 30.7*, PAFAH1B2 FP inh 20.4, ZTA counter 17.5, EBNA-1 inh -10.4 and PAFAH2 FP inh -1.4.
Cc1cccc(-c2nc(CS(=O)CC(=O)N3CC(C)CC(C)C3)c(C)o2)c1 (configuration not stated) was read as PAFAH1B3 inh 2.6, pPAFAH inh 6.4, PAFAH1B2 FP inh 3.8, ZTA counter 14.4, EBNA-1 inh -5.5 and PAFAH2 FP inh 5.8.
